IL-1B inflam inh – inhibitors of inflammasome signaling (IL-1 beta secretion); THP-1 LPS/ATP IL-1B secretion, AlphaLISA, 16 h; hits give low values; activity change, % at 57.5 µM; hit rate 4.7% among 360,000; in the data active = activity change below about -50%; inconclusive = mostly about -30% to -49%
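Secreted IL-1B measured by AlphaLISA bead assay after 16 h compound exposure of THP-1 cells; compounds (final up to 57.5 uM) added 1 h before LPS (250 ng/mL) and ATP (1.25 mM) stimulation; lower signal means less secretion.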
Six1-Eya2 blk – inhibitors of human Six1/Eya2 interaction | Q15475+O00167 | AlphaScreen GST-Six1/His-Eya2 binding, biochemical; hits give low values | activity change, % (concentration not given with the values) | hit rate 0.56% among 360,000; in the data active = activity change below about -65%; inconclusive = mostly about -30% to -63%
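AlphaScreen with GST-Six1 and His-Eya2 (5X mix: 250 nM and 500 nM), glutathione donor and nickel acceptor beads; buffer 50 mM Tris pH 8.0, 300 mM NaCl, 1 mM TCEP; 1 h at 37 C in the dark.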
TDP1 cell CPT – growth inhibition of DT40 Tdp1-/-;hTDP1 cells with camptothecin (screen for TDP1 inhibitors) | chicken DT40 Tdp1-/-;hTDP1 cells + 20 nM CPT, ATP luminescence, 48 h | Potency, µM (top dose mostly 46.2 µM), hits mostly inhibitors | hit rate 12% among 420,000; note: nearly all actives have a fitted effect of over 55% in size
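Chicken DT40 Tdp1-/- cells complemented with human TDP1, 400 cells/well, exposed to compounds plus 20 nM camptothecin for at least 48 h at 37 C; viability read as ATP content by CellTiter-Glo luminescence.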
DT40 TDP1 no CPT – qHTS for Inhibitors of human tyrosyl-DNA phosphodiesterase 1 (TDP1): qHTS in cells in absence of CPT; DT40 Tdp1-/- hTDP1 cells, no CPT, ATP luminescence, 48 h; hit rate 15% among 420,000; Potency, µM (series often up to 46.2 µM), actives largely listed as inhibitors; note: nearly all actives have a fitted effect of over 55% in size
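Readout: luminescence from CellTiter-Glo after 30 min in the dark at RT. Cells: DT40 Tdp1-/- with stable hTDP1, 400/well. Exposure: compounds alone, ≥48 hr, 37 °C.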
CtBP-E1A inh – inhibitors of CtBP/E1A interaction. activity change, % (concentration not given with the values). AID 651724. hit rate 0.49% among 340,000. AlphaScreen GST-E1A/His-CtBP binding, 1536-well; hits give low values; in the data active = activity change below about -65%; inconclusive = mostly about -30% to -63%
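AlphaScreen with 125 nM GST-E1A and 125 nM His-CtBP (5X stocks) in Tris pH 8.0, 300 mM NaCl, BSA, Tween 20, TCEP. Compounds preincubated 2 h at 37 deg C, then glutathione donor/nickel acceptor beads added for 1 h at 37 deg C in dark.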
TDP1 block – blocks human tyrosyl-DNA phosphodiesterase 1 | Q9NUW8 | recombinant TDP1, AlphaScreen DNA substrate cleavage | Potency, µM (series often up to 130 µM), hits mostly inhibitors | hit rate 0.28% among 350,000; note: nearly all actives have a fitted effect of over 40% in size
Target sequence (Q9NUW8 whole entry, looked up): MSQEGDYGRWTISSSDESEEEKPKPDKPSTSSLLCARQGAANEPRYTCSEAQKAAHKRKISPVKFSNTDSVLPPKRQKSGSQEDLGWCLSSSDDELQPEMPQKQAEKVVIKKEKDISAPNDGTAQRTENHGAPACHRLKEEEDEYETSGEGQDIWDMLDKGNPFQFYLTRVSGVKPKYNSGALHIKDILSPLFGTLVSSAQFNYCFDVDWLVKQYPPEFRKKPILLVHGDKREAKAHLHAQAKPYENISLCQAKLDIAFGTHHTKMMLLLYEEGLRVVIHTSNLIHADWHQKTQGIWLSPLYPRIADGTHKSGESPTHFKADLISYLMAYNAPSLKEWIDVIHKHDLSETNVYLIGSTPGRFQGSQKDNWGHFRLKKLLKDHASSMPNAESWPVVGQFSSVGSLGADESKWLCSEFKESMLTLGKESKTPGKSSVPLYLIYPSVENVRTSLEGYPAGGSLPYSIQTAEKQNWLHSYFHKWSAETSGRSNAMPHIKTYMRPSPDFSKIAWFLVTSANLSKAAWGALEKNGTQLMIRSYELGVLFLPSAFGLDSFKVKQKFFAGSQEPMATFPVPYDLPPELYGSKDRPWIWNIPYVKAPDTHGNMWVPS
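Recombinant human Tdp1 (E. coli-expressed, 1 nM final) preincubated with compounds 15 min at room temperature, then 5'-biotin/3'-phosphotyrosine-FITC DNA substrate (15 nM final) added for 5 min. AlphaScreen beads (10 ug/ml final) added 10 min; cleavage lowers signal.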
Large screens that a line does not name were inactive. Only some compounds are listed: those with a hit (about 18% of all), similar ones and a draw of the others. Unless noted, calls come from the whole dose curve; as a rule, active = well fitted curve in the direction sought with a large enough effect; inconclusive = small, poorly fitted or top-dose-only effect, or another doubt; inactive = no such curve, though single readings can be large; an effect the other way counts as inactive or inconclusive.

N#CCc1nn(-c2ccccc2)c(N)c1C#N	none
CCOC(=O)c1ccc(N2Cc3ccccc3C2=NC(=O)c2ccncc2)cc1	none
COc1ccc(Cl)cc1CN1C(=O)NC2(CCCCCC2)C1=O	TDP1 cell CPT inconclusive, DT40 TDP1 no CPT inconclusive
CCc1ccccc1NC(=O)CSc1nc2c(oc3ccccc32)c(=O)n1-c1ccccc1F	TDP1 cell CPT inconclusive, DT40 TDP1 no CPT 18µM (no result: IL-1B inflam inh, Six1-Eya2 blk, CtBP-E1A inh)
CN(Cc1cn(C)nc1-c1ccc(Oc2ccccc2)cc1)CC1COCCO1 (stereo not given)	TDP1 cell CPT inconclusive, DT40 TDP1 no CPT inconclusive
CCn1nnc2cc(C(=O)Nc3cccc(Cl)c3C)ccc21	TDP1 cell CPT inconclusive, DT40 TDP1 no CPT 16µM (no result: IL-1B inflam inh, Six1-Eya2 blk, CtBP-E1A inh)
COc1ccc(NC(=O)C(=O)NCC2CCCN2S(=O)(=O)c2cccs2)cc1 (stereo not given)	TDP1 cell CPT 2.3µM, DT40 TDP1 no CPT 2.1µM
CC(C)(C)C1CCc2onc(C(=O)Nc3cccc(O)c3)c2C1 (stereo not given)	none (no result: IL-1B inflam inh, Six1-Eya2 blk, TDP1 cell CPT, DT40 TDP1 no CPT, CtBP-E1A inh)
O=C(Cn1c(NCCO)nc2ccccc21)c1ccc(Cl)cc1	DT40 TDP1 no CPT inconclusive
COc1ccc(C2CC(C(F)(F)F)n3ncc(C(=O)NCc4cccnc4)c3N2)cc1OC (stereo not given)	none
Cc1cc(C2=CC(=O)C[C@H](c3ccc4c(c3)OCO4)C2)ccc1F	IL-1B inflam inh -51.0
CC(C)c1ccc(C(=O)NNC(=O)C2CC=CCC2C(=O)O)cc1 (stereo not given)	TDP1 cell CPT inconclusive, DT40 TDP1 no CPT inconclusive
Cn1/c(=N/N=C/c2ccc([N+](=O)[O-])cc2)sc2ccccc21	none (no result: IL-1B inflam inh, Six1-Eya2 blk, TDP1 cell CPT, DT40 TDP1 no CPT, CtBP-E1A inh)
Cc1nc(Cl)sc1C(=O)Nc1ccccc1	none
CCOC(=O)N1CCN(Cc2cn[nH]c2-c2cccc3ccccc23)CC1	DT40 TDP1 no CPT inconclusive (no result: CtBP-E1A inh)
Cc1ccc(N2C(=O)C3C4C=CC(CNC(=S)Nc5ccc(Cl)cc5)(O4)C3C2=O)cc1 (stereo not given)	TDP1 cell CPT inconclusive, DT40 TDP1 no CPT 23.1µM
O=C(CSc1nncs1)NC(=O)Nc1ccc2c(c1)OCCO2	none
CN(C)C(=O)CCc1ccc2c3c([nH]c2c1)[C@]1(CCc2ccccc2)[C@@H](C(=O)N2CCCCC2)C[C@H](CC(=O)NCc2ccco2)C(=O)N1CC3	DT40 TDP1 no CPT inconclusive
Nc1c(C(=O)Nc2ccccc2)sc2nc3c(c(-c4ccco4)c12)CCCC3	IL-1B inflam inh -51.5, TDP1 cell CPT inconclusive, DT40 TDP1 no CPT inconclusive
Cc1cc(C)c(S(=O)(=O)NCC23C=CC(O2)C2C(=O)N(c4ccccc4)C(=O)C23)c(C)c1 (stereo not given)	TDP1 cell CPT inconclusive, DT40 TDP1 no CPT inconclusive
N#Cc1cccc(NC(=O)N2CCC(c3nc4c(nnn4Cc4cccc(Cl)c4)c(=O)[nH]3)CC2)c1	IL-1B inflam inh -63
CCOc1cc(CNCCc2ccc(S(N)(=O)=O)cc2)ccc1OCc1ccccc1	IL-1B inflam inh -54, TDP1 cell CPT 12µM, DT40 TDP1 no CPT 12µM
Cc1nc2ccccn2c1C(=O)NNC(=S)Nc1ccccc1	none (no result: TDP1 block)
Cc1ccc(SC(=O)c2c([N+](=O)[O-])c(C)nn2C)cc1	IL-1B inflam inh -65, TDP1 cell CPT 18µM, DT40 TDP1 no CPT 15µM
O=C(CCNS(=O)(=O)c1ccccc1C(F)(F)F)NCCCN1CCOCC1	none
O=c1[nH]c(C2CCN(S(=O)(=O)c3ccc(S(=O)(=O)NC4CC4)cc3)CC2)nc2c1nnn2Cc1cccc(F)c1	IL-1B inflam inh inconclusive, TDP1 cell CPT 16µM, DT40 TDP1 no CPT inconclusive (no result: TDP1 block)
CCc1nc2c(OCc3ccc(OC(F)F)cc3)cccn2c1N(C)C(=O)c1cccs1	TDP1 cell CPT 21µM, DT40 TDP1 no CPT 16µM (no result: TDP1 block)
O=C(OCC12CC3CC(CC(C3)C1)C2)c1ccc(NCc2cc(O)ccc2O)cc1	IL-1B inflam inh -51.8, TDP1 cell CPT 1.46µM, DT40 TDP1 no CPT 0.731µM (no result: TDP1 block)
Cc1ccc2cc(C(=O)O)c(C)nc2c1	none
CCCCc1nnc(NC(=O)CCS(=O)(=O)c2ccc(C)cc2)s1	TDP1 cell CPT 13µM, DT40 TDP1 no CPT inconclusive
Cc1cccc(NC(=O)CN2C(=O)c3cccnc3Oc3ccc(Cl)cc32)c1C	DT40 TDP1 no CPT 20.6µM (no result: IL-1B inflam inh, Six1-Eya2 blk, CtBP-E1A inh)
CCCCCOc1ccc(NC(=O)C(=O)NCC2CCCN2CC)cc1 (stereo not given)	TDP1 cell CPT 16µM, DT40 TDP1 no CPT inconclusive (no result: CtBP-E1A inh)

Screening results (PubChem)
